± gives the standard deviation.
test system: OVCAR-3-derived ovarian cancer stem-like cells (spheroids); experiment: cell growth relative to untreated control; higher = more growth (less inhibition); conditions: 2.29 µM; 96 h
In short: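 Percent growth was calculated against untreated wells once blanks were subtracted and Grubbs outliers removed. The cells were OVCAR-3 spheroid-derived stem-like cells, trypsinized and plated at 50,000 cells/mL in stem cell medium on ultra-low attachment 96-well plates for a 24 h preincubation. They were then exposed to compounds at 2.29 uM for 96 h at 37°C, 5% CO2, in 4 replicate wells, and viability was measured by TOX8 resazurin fluorescence (ex 560/em 590 nm) after 4 h.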

Compared with `CC[C@@]1(O)C(=O)OCc2c1cc1n(c2=O)Cc2cc3c(N)cccc3nc2-1`, `CN(C)C(=O)c1cccc(COc2ccc(N3C(N)=NC(N)=NC3(C)C)cc2Cl)c1` is higher in cell growth: 46.5 ± 11% for the first, 76 ± 15% for the second.

Compared with `O=S(=O)(O)c1cc(N=Nc2cc(S(=O)(=O)O)c3cccnc3c2O)ccc1/C=C/c1ccc(N=Nc2cc(S(=O)(=O)O)c3cccnc3c2O)cc1S(=O)(=O)O`, `CCS(=O)(=O)Nc1ccc(Nc2c3ccccc3nc3ccccc23)c(OC)c1` is lower in cell growth: 93.7 ± 14% for the first, 32.5 ± 9% for the second.

`Cc1ccc2[c](c1)[Sn]([c]1ccccc1)([c]1ccccc1)[c]1cc(C)ccc1N2C` and `Cc1nc(-n2nc(-c3ccccc3)cc2-c2ccccc2)sc1C(=O)/C=C/c1ccc(Cl)c(Cl)c1` are within error of each other in cell growth: 87.8 ± 12% for the first, 109 ± 25% for the second.

Compared with `C=CCOC1OC(CO[Si](C)(C)C(C)(C)C)C(OCc2ccccc2)C(OCc2ccccc2)C1OCc1ccccc1` (centres undefined), `COc1ccc(/C=C2\N=C(c3ccccc3)OC2=O)c(OCc2ccccc2)c1` is lower in cell growth: 116 ± 18% for the first, 69.7 ± 24% for the second.

`Cc1nc2c(o1)C(=O)c1ccccc1C2=Nc1ccccc1` and `O=C1C(=O)c2ccccc2C(O)=C1CCCc1ccc(Oc2ccccc2)cc1` are within error of each other in cell growth: 123 ± 56% for the first, 87.1 ± 37% for the second.

Going from `CN(C)CCCN1c2ccccc2Sc2ccc3ccccc3c21` to `CCN1C=C/C(=C\C=C\c2cc[n+](CC)c3ccccc23)c2ccccc21`, the cell growth falls from 117 ± 58% to 22.2 ± 4.2%.

`CC[C@@]1(O)C[C@H](O[C@H]2C[C@H](N(C)C)[C@H](O[C@H]3C[C@H](O)[C@H](O[C@H]4C[C@H](O)[C@H](O)[C@H](C)O4)[C@H](C)O3)[C@H](C)O2)c2c(cc3c(c2O)C(=O)c2c(O)ccc(O)c2C3=O)[C@H]1C(=O)OC` and `Cc1cc2c(c3oc(C4(C)OC4C4OC4C)cc(=O)c13)C(=O)c1c(O)c(C3CC(C)(N(C)C)C(O)C(C)O3)cc(C3CC(N(C)C)C(O)C(C)O3)c1C2=O` (centres undefined) are within error of each other in cell growth: 78.9 ± 26% for the first, 47.6 ± 40% for the second.

Going from `CCN(CC)CCOc1ccccc1/C=C/c1noc2ccccc12` to `COc1cc(NS(C)(=O)=O)ccc1Nc1c2ccccc2nc2ccccc12`, the cell growth falls from 79.3 ± 18% to 41.4 ± 12%.

First: OC[C@H]1O[C@@H](n2cnc3cncnc32)[C@H](O)[C@@H]1O
Second: O=c1ncccn1C1OC(CO)C(O)C1F (centres undefined)
The cell growth of the first is lower: 10.4 ± 3.1% for the first, 113 ± 22% for the second.

`CCn1c(O)c(C=Nc2ccccc2)s/c1=N/Nc1ncc(CC(=O)Nc2ccccc2C)s1` and `CC(=O)N=C1N(/C=C2\C(=O)Oc3ccccc3C2=O)C(=O)/C(=C/c2ccccc2Cl)N1C` are within error of each other in cell growth: 95.9 ± 16% for the first, 122 ± 43% for the second.

`O=C1C(C(O)(C(F)(F)F)C(F)(F)F)CCC1C(O)(C(F)(F)F)C(F)(F)F` (centres undefined) and `OCCNCCN1CCN(CCCN2c3ccccc3Sc3ccc(C(F)(F)F)cc32)CC1` are within error of each other in cell growth: 104 ± 18% for the first, 126 ± 42% for the second.

Going from `OCCNCN(CNCCO)c1nc(N(CNCCO)CNCCO)nc(N(CNCCO)CNCCO)n1` to `CCCCCCCCCCCCCCCCCCOP(=O)([O-])OCC[N+](C)(C)C`, the cell growth falls from 126 ± 24% to 51.1 ± 16%.

Going from `O=C1Cc2c([nH]c3ccc(Br)cc23)-c2ccccc2N1` to `Cc1c2c(cc3c1[nH]c1ccccc13)C=NCC2`, the cell growth rises from 109 ± 9.9% to 227 ± 75%.

Going from `O=C1C(Br)=C(Br)C(=O)c2ccccc21` to `O=C1/C(=C/c2cccs2)Oc2ccccc21`, the cell growth rises from 3.3 ± 4% to 94 ± 12%.

Compared with `C/C(=N\NC(=S)N(C)C)c1ccccn1.[Cu][Br]`, `NC(=S)NN=Cc1ncccc1O` is higher in cell growth: 11.1 ± 5.9% for the first, 95.3 ± 16% for the second.

`CN(C)[C@H]1CCC2[C@@H]3CCC4C[C@@H](NC(=O)NC(Cc5ccccc5)c5nccs5)CC[C@]4(C)C3CC[C@@]21C` (some centres undefined) and `CN(C)CCOC1(Cc2ccc(F)cc2)CCC(C(C)(C)C)CC1` (centres undefined) are within error of each other in cell growth: 76.9 ± 20% for the first, 109 ± 34% for the second.

Going from `CCSC(=O)N1c2ccc(OC)cc2C=CC1C#N` (centres undefined) to `CCOC(=O)Nc1nc2ccc(Cn3cccc3)cc2[nH]1`, the cell growth rises from 52.9 ± 11% to 127 ± 20%.

Going from `Nc1nc(-c2cccs2)cs1` to `Nc1nc(=S)c2ncn([C@@H]3C[C@H](O)[C@@H](CO)O3)c2[nH]1`, the cell growth rises from 57.1 ± 11% to 110 ± 13%.

`CC1(C)NC(=O)N(CCCCCCN2C(=O)NC(C)(C)C2=O)C1=O` and `COC1C(O)=C2C(=O)OC(C)(O)/C=C/C=C\C=C/C=C/C(c3ccccc3)NC(=O)/C=C/C=C/C=C/C=C/C2(C)C1O` (centres undefined) are within error of each other in cell growth: 85.8 ± 22% for the first, 71.7 ± 31% for the second.

With `Cc1ccc(Cl)c2c(N=Nc3ccccc3[N+](=O)[O-])c(O)[nH]c12` the cell growth was 107 ± 34%.
